The source of these data is PubChem BioAssay (Tox21).

Test [1] is described as follows: qHTS assay to identify small molecule antagonists of the thyroid receptor (TR) signaling pathway (AID 743065). Also: nearly all actives have a fitted effect of over 55% in size. Also: potency is read from the fitted curve at half-maximal effect. As to conditions: GH3.TRE-Luc, T3-stimulated luciferase inhibition, 23.5 h; series mostly up to 70.3 µM. The essentials:
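Antagonism measured as loss of luciferase signal in GH3 cells stably carrying a TRE-luciferase reporter, co-treated with compound and T3 (1 nM final) for 23.5 h at 37 C. Viability was read in the same well by CellTiter-Fluor.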
Background: Quantitative high-throughput screening tests each substance at several concentrations.

In test [2] the test system is thyroid hormone receptor (rat, GH3 cells). In words: qHTS assay to identify small molecule agonists of the thyroid receptor (TR) signaling pathway (AID 743066; calls by dose curve). As to conditions: GH3.TRE-Luc cells, TR agonist luciferase, 24 h; series mostly up to 83.9 µM.
Test [3] in a line: qHTS assay to identify small molecule antagonists of the estrogen receptor alpha (ER-alpha) signaling pathway using the BG1 cell line - cell viability counter screen (AID 743081).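 Also: compound given together with 17beta-estradiol as the ER stimulus; nearly all actives have a fitted effect of over 45% in size.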 As to conditions: BG1Luc4E2 viability, CellTiter-Fluor, 22 h; series mostly up to 70.3 µM.
The target of another test is Aromatase (Homo sapiens) (UniProt P11511). The test is described as follows: qHTS assay to identify aromatase inhibitors (AID 743083). Also: nearly all actives have a fitted effect of over 55% in size. As to conditions: MCF-7 aro ERE, testosterone-driven ERE luciferase, 24 h; series mostly up to 70.3 µM.
Aromatase (Homo sapiens), sequence (P11511 whole entry, looked up): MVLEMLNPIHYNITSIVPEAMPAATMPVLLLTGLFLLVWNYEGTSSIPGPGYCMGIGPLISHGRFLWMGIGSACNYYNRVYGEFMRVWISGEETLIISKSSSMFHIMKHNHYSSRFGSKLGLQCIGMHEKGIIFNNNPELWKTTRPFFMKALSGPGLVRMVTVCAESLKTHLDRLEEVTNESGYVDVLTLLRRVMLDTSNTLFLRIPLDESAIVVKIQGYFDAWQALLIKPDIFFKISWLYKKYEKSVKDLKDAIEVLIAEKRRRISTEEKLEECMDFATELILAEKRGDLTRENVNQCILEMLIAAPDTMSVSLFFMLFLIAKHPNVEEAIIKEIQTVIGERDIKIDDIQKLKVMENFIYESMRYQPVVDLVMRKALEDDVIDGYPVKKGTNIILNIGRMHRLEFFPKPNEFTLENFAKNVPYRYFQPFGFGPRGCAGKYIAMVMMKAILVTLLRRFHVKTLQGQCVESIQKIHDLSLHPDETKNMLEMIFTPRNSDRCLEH
Test [4] is described as follows: qHTS assay to identify aromatase inhibitors - cell viability counter screen (AID 743084).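 Also: cells stimulated with testosterone during compound exposure; nearly all actives have a fitted effect of over 55% in size.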 The following applies: MCF-7 aro ERE viability, CellTiter-Fluor, 24 h; series mostly up to 70.3 µM.
Test [5] has as its target Aryl hydrocarbon receptor (Homo sapiens) (UniProt P35869). In words: qHTS assay to identify small molecule that activate the aryl hydrocarbon receptor (AhR) signaling pathway (AID 743085).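 Also: HG2L7.5c1 human HepG2 liver cells with stably integrated DRE-driven firefly reporter; nearly all actives have a fitted effect of over 15% in size.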 As to conditions: HepG2 AhR-luc (HG2L7.5c1), luciferase, 24 h; series mostly up to 70.3 µM. In short, it runs like this:
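Compounds were tested in HepG2 hepatocellular carcinoma cells harbouring a stably integrated luciferase gene under control of 20 DREs. Increased reporter signal after 24 h treatment at 37C was taken as AhR activation.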

A short description of test [6]: qHTS assay to identify small molecule that activate the aryl hydrocarbon receptor (AhR) signaling pathway - cell viability counter screen (AID 743086).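 Also: HepG2 liver cells carrying the AhR DRE luciferase reporter; nearly all actives have a fitted effect of over 45% in size.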 The following applies: HepG2-AhR-luc viability, CellTiter-Fluor, 24 h; series mostly up to 70.3 µM. In short, it runs like this:
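Cytotoxicity counter screen: CellTiter-Fluor signal (30 min, 37 C) in 4000 HepG2 cells/well carrying the DRE-luciferase reporter, following 24 h compound exposure at 37 C.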

In test [7] the target is Peroxisome proliferator-activated receptor gamma (Homo sapiens) (UniProt P37231). In words: qHTS assay to identify small molecule agonists of the peroxisome proliferator-activated receptor gamma (PPARg) signaling pathway (AID 743094; active = well fitted activation curve with a large enough effect in the signal ratio in the repeat runs, not every such curve was filed as active; the % refers to the signal ratio). As to conditions: HEK293H PPARg-UAS-bla, beta-lactamase FRET ratio, 17 h; series mostly up to 57 µM. In short, it runs like this:
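Beta-lactamase FRET fluorescence was the read-out after a 1 h room-temperature substrate step, following 17 h compound treatment at 37C of HEK293H cells expressing a UAS-driven bla reporter responsive to PPARg.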

Test [8] is described as follows: qHTS assay to identify small molecule antagonists of the peroxisome proliferator-activated receptor gamma (PPARg) signaling pathway - cell viability counter screen (AID 743194). Also: nearly all actives have a fitted effect of over 55% in size. As to conditions: PPARg-bla HEK293H viability, CellTiter-Glo luminescence, 17 h, co-treated with 50 nM rosiglitazone; series mostly up to 62.6 µM. In short, it runs like this:
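Viability was measured as CellTiter-Glo luminescence in GeneBLAzer PPARg UAS-bla HEK293H cells. These cells had been exposed 17 h at 37 C to compounds together with rosiglitazone at 50 nM final, with the beta-lactamase readout taken in the same wells.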

Test [9] can be described thus: qHTS assay for small molecule agonists of the antioxidant response element (ARE) signaling pathway - cell viability counter screen (AID 743203; calls by dose curve; also: nearly all actives have a fitted effect of over 55% in size). As to conditions: ARE-bla HepG2 viability, CellTiter-Glo luminescence, 16 h; series mostly up to 73.3 µM. The essentials: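 HepG2 cells carrying ARE-driven beta-lactamase; 2,000 cells/well; 5 hrs plating; compound pinned from DMSO; 16 hrs 37C/5% CO2; CellTiter-Glo added; 30 min RT; luminescence.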

Test [10] in a line: qHTS assay for small molecule activators of the heat shock response signaling pathway - cell viability counter screen (AID 743209). Also: nearly all actives have a fitted effect of over 50% in size. The following applies: HSE-bla HeLa viability, CellTiter-Glo luminescence, 5 h; series mostly up to 62.6 µM. The essentials: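 Luminescence from CellTiter-Glo, added after the beta-lactamase FRET read, gave the viability signal. Cells were HSE-bla HeLa treated with DMSO-dissolved compounds for 5 h at 37 C following overnight plating.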

A short description of test [11]: qHTS assay for small molecule agonists of the antioxidant response element (ARE) signaling pathway (AID 743202; active = well fitted activation curve with a large enough effect in the signal ratio in the repeat runs, not every such curve was filed as active; the % refers to the signal ratio). As to conditions: HepG2 ARE-bla reporter, beta-lactamase FRET, 16 h; series mostly up to 73.3 µM. The essentials: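 An ARE-responsive beta-lactamase gene stably integrated in HepG2 cells serves as reporter. After 5 h plating and 16 h compound incubation at 37 C, fluorescence of the B/G FRET substrate was measured.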

Test [12] in a line: qHTS assay for small molecule activators of the heat shock response signaling pathway (AID 743210; active = well fitted activation curve with a large enough effect in the signal ratio in the repeat runs, with a control signal flat, not every such curve was filed as active; the % refers to the signal ratio;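 also: HeLa cells with beta-lactamase reporter driven by heat shock elements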). As to conditions: HeLa HSE-bla reporter, beta-lactamase ratio, 5 h; series mostly up to 62.6 µM. In short, it runs like this:
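In HSE-bla HeLa cells, 5 h compound incubation (37 C) precedes addition of LiveBLAzer B/G substrate; after 2.5 h at room temperature, fluorescence intensity indicates reporter induction.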

Test [13] addresses Peroxisome proliferator-activated receptor gamma (Homo sapiens) (UniProt P37231). The test is described as follows: qHTS assay to identify small molecule antagonists of the peroxisome proliferator-activated receptor gamma (PPARg) signaling pathway (AID 743191; calls by dose curve; also: nearly all actives have a fitted effect of over 30% in size). The following applies: HEK293H PPARg-UAS-bla, beta-lactamase ratio, antagonist, 17 h; series mostly up to 62.6 µM. In short, it runs like this: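 Beta-lactamase reporter under UAS control in HEK293H PPARg-bla cells; compound treatment 17 h at 37C. Read-out: fluorescence intensity after 1 h room-temperature incubation with LiveBLAzer B/G FRET substrate.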

Test [14] is described as follows: qHTS assay to identify small molecule antagonists of the estrogen receptor alpha (ER-alpha) signaling pathway - cell viability counter screen (AID 743074; calls by dose curve;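 also: HEK293 cells carrying ER-alpha-UAS-bla reporter stimulated with 17beta-estradiol; nearly all actives have a fitted effect of over 45% in size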). The following applies: ERalpha-bla HEK293 viability, CellTiter-Glo luminescence, 18 h; series mostly up to 69.4 µM.
Test [15] deals with Estrogen receptor (Homo sapiens) (UniProt P03372). In words: qHTS assay to identify small molecule agonists of the estrogen receptor alpha (ER-alpha) signaling pathway (AID 743075; calls by dose curve). The following applies: HEK293 ER-alpha-UAS-bla, beta-lactamase FRET ratio, 18 h; series mostly up to 70.1 µM.
Estrogen receptor (Homo sapiens), sequence (P03372 whole entry, looked up): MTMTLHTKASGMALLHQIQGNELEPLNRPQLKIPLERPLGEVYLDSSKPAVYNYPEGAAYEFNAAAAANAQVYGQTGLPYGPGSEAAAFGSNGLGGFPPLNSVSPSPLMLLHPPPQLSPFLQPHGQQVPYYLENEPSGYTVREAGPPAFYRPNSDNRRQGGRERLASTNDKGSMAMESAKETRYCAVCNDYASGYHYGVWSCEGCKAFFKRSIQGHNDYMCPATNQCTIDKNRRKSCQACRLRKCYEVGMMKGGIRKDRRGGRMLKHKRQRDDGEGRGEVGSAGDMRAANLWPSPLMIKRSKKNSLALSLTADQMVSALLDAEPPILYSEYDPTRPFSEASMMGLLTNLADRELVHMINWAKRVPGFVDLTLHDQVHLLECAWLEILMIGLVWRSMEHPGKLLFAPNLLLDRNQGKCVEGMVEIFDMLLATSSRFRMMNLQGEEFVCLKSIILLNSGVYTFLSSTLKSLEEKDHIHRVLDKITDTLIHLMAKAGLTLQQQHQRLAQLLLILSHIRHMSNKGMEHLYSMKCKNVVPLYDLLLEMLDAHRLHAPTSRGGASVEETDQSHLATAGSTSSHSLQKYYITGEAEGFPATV
For test [16] the target is unchanged. In words: qHTS assay to identify small molecule agonists of the estrogen receptor alpha (ER-alpha) signaling pathway using the BG1 cell line (AID 743079). Also: nearly all actives have a fitted effect of over 20% in size. Also: potency is read from the fitted curve at half-maximal effect. As to conditions: BG1Luc4E2 cells, ERE-luciferase agonist, 22 h; series mostly up to 70.3 µM.
For test [17] the target is unchanged. In words: qHTS assay to identify small molecule antagonists of the estrogen receptor alpha (ER-alpha) signaling pathway (AID 743069; active = well fitted curve in the direction sought with a large enough effect in the signal ratio in the repeat runs, not every such curve was filed as active; the % refers to the signal ratio). The following applies: HEK293 ER-alpha-UAS-bla, beta-lactamase ratio, antagonist mode; series mostly up to 69.4 µM. In short, it runs like this:
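Compound effects are measured against 17beta-estradiol stimulation in HEK293 cells with a UAS-controlled beta-lactamase reporter for ER-alpha. Exposure lasts 18 hr at 37C; LiveBLAzer B/G FRET substrate follows for 2 hr at room temperature.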

Test [18] in a line: qHTS assay to identify small molecule antagonists of the estrogen receptor alpha (ER-alpha) signaling pathway using the BG1 cell line (AID 743080; calls by dose curve;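 also: BG1 cells stimulated with 17beta-estradiol alongside compound; nearly all actives have a fitted effect of over 25% in size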). As to conditions: BG1Luc4E2 ERE-luciferase antagonist mode, luminescence; series mostly up to 70.3 µM. The essentials:
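BG1-Luc-4E2 cells (endogenous full-length ER-alpha, stable 4×ERE-luciferase) were starved 5 days in phenol-red-free medium with 10% charcoal-stripped FBS, plated 24 h, then given compound plus 17beta-estradiol for 21.5 h at 37 C; ONE-Glo luminescence read after 30 min.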

Records with an inconclusive call do not appear. Values without a mark were called inactive. Active and inactive are the calls of the source. Unless noted, calls follow the shape of the dose curve; as a rule, active = well fitted curve in the direction sought with a large enough effect in the repeat runs; inconclusive = weak or mixed curves; inactive = no such curve, though single readings can be large; an effect the other way counts as inactive or inconclusive.
% is scaled to controls: 0 for no effect and ±100 for the full control effect.

Aryl hydrocarbon receptor (Homo sapiens), sequence (P35869 whole entry, looked up): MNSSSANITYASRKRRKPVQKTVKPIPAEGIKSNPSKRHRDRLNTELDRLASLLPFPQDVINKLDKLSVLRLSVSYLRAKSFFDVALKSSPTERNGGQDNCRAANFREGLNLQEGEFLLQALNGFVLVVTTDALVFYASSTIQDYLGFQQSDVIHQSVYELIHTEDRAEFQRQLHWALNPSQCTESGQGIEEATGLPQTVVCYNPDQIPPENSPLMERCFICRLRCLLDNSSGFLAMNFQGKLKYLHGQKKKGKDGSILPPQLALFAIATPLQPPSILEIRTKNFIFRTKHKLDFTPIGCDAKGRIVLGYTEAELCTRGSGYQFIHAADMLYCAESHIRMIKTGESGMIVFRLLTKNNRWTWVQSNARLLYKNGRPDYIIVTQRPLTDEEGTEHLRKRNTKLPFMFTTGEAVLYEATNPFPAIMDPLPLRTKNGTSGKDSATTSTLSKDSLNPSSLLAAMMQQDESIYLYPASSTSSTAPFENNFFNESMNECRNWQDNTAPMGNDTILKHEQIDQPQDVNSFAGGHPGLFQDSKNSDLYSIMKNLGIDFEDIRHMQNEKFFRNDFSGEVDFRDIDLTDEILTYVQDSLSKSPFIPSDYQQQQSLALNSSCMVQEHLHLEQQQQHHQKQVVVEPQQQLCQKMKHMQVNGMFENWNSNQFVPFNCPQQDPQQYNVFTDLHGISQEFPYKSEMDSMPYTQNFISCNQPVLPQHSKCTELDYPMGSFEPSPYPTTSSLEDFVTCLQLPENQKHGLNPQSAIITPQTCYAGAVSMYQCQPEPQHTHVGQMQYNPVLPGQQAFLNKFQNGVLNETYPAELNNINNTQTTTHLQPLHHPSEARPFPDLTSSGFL
Peroxisome proliferator-activated receptor gamma (Homo sapiens), sequence (P37231 whole entry, looked up): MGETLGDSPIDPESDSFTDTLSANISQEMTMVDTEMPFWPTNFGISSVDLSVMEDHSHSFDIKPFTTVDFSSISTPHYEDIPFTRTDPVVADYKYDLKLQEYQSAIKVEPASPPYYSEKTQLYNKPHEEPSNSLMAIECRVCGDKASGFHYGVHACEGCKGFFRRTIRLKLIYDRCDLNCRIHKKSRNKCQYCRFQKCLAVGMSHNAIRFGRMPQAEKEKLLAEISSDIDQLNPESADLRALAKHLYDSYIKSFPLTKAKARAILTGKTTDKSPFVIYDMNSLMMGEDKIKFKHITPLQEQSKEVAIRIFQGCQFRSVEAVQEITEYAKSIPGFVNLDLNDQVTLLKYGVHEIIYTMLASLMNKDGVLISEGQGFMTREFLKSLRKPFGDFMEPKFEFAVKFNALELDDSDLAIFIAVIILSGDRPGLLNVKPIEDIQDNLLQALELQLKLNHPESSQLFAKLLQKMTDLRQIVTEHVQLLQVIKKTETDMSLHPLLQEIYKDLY

For `OC[C@@H](O)C(O)[C@@H](O)CO` (stereo not given in full), the Potency result in [1], in test [3], in test [4], in test [5], in [6] and in [7] was “inactive” throughout. Moreover, the Potency entry in test [10] was “inactive”. Moreover, the compound was called inactive (in test [2]; with Aromatase (Homo sapiens); in [8]; in test [9]).

`C/C(=C1\CCOC(=O)S1)N(C=O)Cc1cnc(C)nc1N`: the result in [8], in [9] and in [12] was inactive. The Potency entry in test [11] and in test [10] was “inactive” throughout.

Turning to `O=C1NC(c2ccccc2)(c2ccccc2)C(=O)N1COP(=O)(O)O`, the result in test [13], in test [8], in [9] and in [12] was inactive. For the same compound, the Potency result in [11] and in test [10] was “inactive” in each case.

In the case of `COc1cc2c(cc1OC)C(=O)C(CC1CCN(Cc3ccccc3)CC1)C2` (stereo not given), the Potency in test [1] and in [16] was 26.6 µM (active) each time. Besides, the call (in test [2]; in test [14]; with Aromatase (Homo sapiens); in test [8]; in [9]; in test [12]) was inactive. Further, the Potency entry in test [15], in [3], in test [4], in [6], in test [7] and in test [10] was “inactive” in each case.

Take `CCCC(=O)OC/C=C(\C)CCC=C(C)C`: the compound was called inactive (in [2]; in [17]; in test [14]; in test [18]; with Aromatase (Homo sapiens); in test [13]). The result in test [8], in test [9] and in test [12] was inactive. Moreover, the Potency result in test [15], in test [16], in test [4], in test [6], in [7] and in test [11] was “inactive” throughout. Moreover, in [10], the Potency result was “inactive”.

For the compound `CCNC(=O)NCc1cccc(Cl)c1`, the call (in test [2]; in test [17]; in test [14]; in the test with Aromatase (Homo sapiens); in [13]; in test [8]) was inactive. The compound was called inactive in test [9] and in [12]. In addition, the Potency result in test [15], in [16], in test [3], in [4], in test [5] and in test [6] was “inactive” throughout. The Potency result in test [7], in [11] and in [10] was “inactive” in each case.

For `CC(C)(CO)C(O)C(=O)NCCCO` (stereo not given), the result (in test [17]; in test [14]; in test [18]; with Aromatase (Homo sapiens); in [8]; in [12]) was inactive. For the same compound, the Potency result in test [15], in test [16], in test [3], in [4], in test [5] and in test [6] was “inactive” each time. The Potency result in test [11] and in [10] was “inactive” throughout.

Regarding `[O-][n+]1cccc(/C(Cl)=N/OC[C@@H](O)CN2CCCCC2)c1`, the result in test [8] and in test [9] was inactive. Besides, the Potency entry in test [11] and in test [10] was “inactive” each time.

With `CCCC(=O)Nc1ccc(OCC(O)CNC(C)C)c(C(C)=O)c1` (stereo not given), the result (in test [17]; in test [14]; in test [18]; with Aromatase (Homo sapiens); in [8]; in test [9]) was inactive. Besides, the outcome in test [12] was inactive. In addition, the Potency entry in test [15], in test [16], in test [3], in test [4], in test [5] and in [6] was “inactive” throughout. In addition, the Potency result in test [7], in test [11] and in test [10] was “inactive” in each case.

On to `O=C1c2ccccc2C(=O)c2cc(Cl)ccc21`, for which the activation in test [2] is 1.1% [at 8.08 µM]; in [15], -3.38% [at 6.71 µM]; in [7], 0.384% [at 7.08 µM]; in test [11] it was -9.26% [at 8.36 µM]; in [12], -0.0238% [at 5.95 µM]. The activity, negative = inhibition in test [17] is -4.44% [at 6.71 µM]; in the test with Aromatase (Homo sapiens) it was 23.3% [at 8.47 µM]. Also, the activity, negative = cytotoxicity in test [14] was -11.1% [at 6.72 µM]. The activity change, negative = cytotoxicity was 5.98% [at 8.47 µM] in [3], 7.6% [at 8.47 µM] in test [4], 2.72% [at 5.95 µM] in test [8] and 2.51% [at 5.95 µM] in test [10]. Moreover, the viability change, negative = cytotoxic in test [6] was 10.5% [at 8.47 µM]; in test [9] it was -3.86% [at 8.36 µM].

`CC(C)NC(=O)c1ccc(C=O)cc1`: the result in test [8] and in [9] was inactive. For the same compound, the Potency result in [10] was “inactive”.
